This is an account of results in PubChem BioAssay AID485314 (National Center for Advancing Translational Sciences (NCATS), 2010).

Among all 340,000 compounds or so, about 4,500 (1.3%) were called active. Roughly 5% stayed inconclusive and do not appear here. Calls come from the whole dose curve; as a rule, active = well fitted inhibition curve with a large enough effect; inconclusive = small, poorly fitted or top-dose-only effect, or another doubt; inactive = no such curve, though single readings can be large or run the other way. For the sample, actives were picked, then their nearest neighbours and some compounds at random.
% is set by controls: 0 for no effect and ±100 for the full control effect; potency is the fitted concentration of half-maximal effect.

This experiment concerns the target DNA polymerase beta (Homo sapiens) (UniProt P06746). The experiment is described as follows: qHTS Assay for Inhibitors of DNA Polymerase Beta. The settings on record: Pol beta primer extension/strand displacement, fluorescence kinetic; series mostly up to 114 µM; activity change, negative = inhibition: at the top concentration. The essentials: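 Reaction started by 50 nM substrate onto compound-treated Pol beta (10 nM, 15 min preincubation, room temperature); plates read at 0 min and 10 min. Normalized concentration-effect data fitted by four-parameter Hill equation.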
Turning to `O=C(CSc1nc(=O)[nH]c2c1CCCC2)Nc1cc(C(F)(F)F)ccc1Cl`, the “activity change, negative = inhibition” value was 14% (inactive).

On to `COc1c(O)cc2oc(-c3ccc(O)c(O)c3)cc(=O)c2c1O`, for which the Potency is 6.31 µM (active).

For `Cc1nn(-c2ccc(N3CCCCC3)nn2)c(C)c1CCC(=O)NCc1ccc(F)cc1`, the “activity change, negative = inhibition” value was -15.3% (inactive).

For the compound `CSc1nnc(SCc2nc3sc(C(=O)O)c(C)c3c(=O)[nH]2)s1`, the Potency was 6.31 µM (active).

With `O=C(COc1ccccc1Cl)Nc1ccc2nc(SCC(=O)N3CCCC3)sc2c1`, the “activity change, negative = inhibition” value is 2.65% (inactive).

Turning to `CCOc1ccccc1/C=c1\sc2nc(-c3ccco3)nn2c1=O`, the Potency was 11.2 µM (active).

Consider `Cc1sc(C2C(C#N)=C(N)N(c3cccc(Cl)c3)C3=C2C(=O)CCC3)cc1CN1CCOCC1` (stereo not drawn), for which the “activity change, negative = inhibition” value is 16.6% (inactive).

In the case of `C/C(=N\Nc1ccc(S(N)(=O)=O)cc1[N+](=O)[O-])c1cccs1`, the Potency was 11.2 µM (active).

On to `O=C(NCc1ccccn1)c1ccc2nc(-c3ccco3)c(-c3ccco3)nc2c1`, for which the Potency is 3.16 µM (active).

For the compound `Cc1ccc(-c2csc(NC(=O)Cn3[nH]c(=O)c4ccccc4c3=O)n2)cc1`, the “activity change, negative = inhibition” value is -17.4% (inactive).

For the compound `O=C(Nc1ccccc1)/C(=C\c1ccco1)NC(=O)c1ccco1`, the “activity change, negative = inhibition” value is -1.05% (inactive).

With `COc1ccc(S(=O)(=O)N(CCCN2CCCC2=O)Cc2cc3c(C)ccc(C)c3[nH]c2=O)cc1`, the Potency is 89.1 µM (active).

Take `COc1cccc(CNC(=O)c2ccc3c(c2)N(Cc2ccc(C(F)(F)F)cc2)C(=O)c2ccccc2S3)c1OC`: the “activity change, negative = inhibition” value was 0.414% (inactive).

Take `CC(/C=C/C1(O)C(C)CC(=O)CC1(C)C)OC1OC(CO)C(O)C(O)C1O` (stereo not drawn): the Potency is 28.2 µM (active).

As to `COc1ccc(OCC(=O)NNC(=O)c2ccc(-c3ccccc3)cc2)cc1`, the Potency is 44.7 µM (active).

Take `Nc1nc(NCC(=O)O)nc(N2CCCCCC2)c1[N+](=O)[O-]`: the “activity change, negative = inhibition” value is 13.4% (inactive).

For `Cn1nc(-c2ccccc2)c(-c2ccccc2)c(C(=O)Nc2ccc(S(N)(=O)=O)cc2)c1=O`, the “activity change, negative = inhibition” value was -0.58% (inactive).

`Cc1coc2c(O)cc3c(c12)OC1(N2CCCCC2)C(=O)NCCCC31` (stereo not drawn): the Potency is 50.1 µM (active).

For the compound `CCCCNC(=O)c1c[nH]c2ccc(S(=O)(=O)Nc3ccc(OCC)cc3)cc2c1=O`, the “activity change, negative = inhibition” value was -18.1% (inactive).

For `Cc1ccc(C(=O)N2CCc3cc(CNC(=O)c4ccc(Br)cc4)ccc32)cc1`, the “activity change, negative = inhibition” value is -1.22% (inactive).

As for `Cc1nn(Cc2ccccc2)c(C)c1C(=O)NCCN1C(=O)S/C(=C\c2ccc(F)cc2)C1=O`, the “activity change, negative = inhibition” value was 5.67% (inactive).

With `O=C(COc1ccc(-n2cnnn2)cc1)Nc1ccccc1Cl`, the Potency was 28.2 µM (active).

For the compound `O=C(CSc1ncc(S(=O)(=O)c2ccc(Br)cc2)c(=O)[nH]1)Nc1ccc2c(c1)OCCO2`, the “activity change, negative = inhibition” value was -20% (inactive).

`COc1ccc(C(=O)/C=C/c2ccc(OC3CSC3)cc2)cc1`: the “activity change, negative = inhibition” value is -23.2% (inactive).

Consider `COc1ccc(C(=O)COC(=O)CCCC(=O)Nc2cc(C(F)(F)F)ccc2Cl)cc1`, for which the “activity change, negative = inhibition” value was -2.85% (inactive).

In the case of `CCOc1cccc(-c2nn3c(-c4ccccn4)nnc3s2)c1`, the “activity change, negative = inhibition” value was 29.3% (inactive).

For the compound `COCCNC(=O)c1ccc2c(c1)N(Cc1cccc(Cl)c1)C(=O)c1ccccc1S2(=O)=O`, the “activity change, negative = inhibition” value was -11.6% (inactive).

As to `O=C(CSc1ccc(-c2ccco2)nn1)NCc1ccc2c(c1)OCO2`, the Potency was 15.8 µM (active).

With `NC(=O)c1ccc(NC(=O)COC(=O)c2ccc([N+](=O)[O-])cc2)cc1`, the “activity change, negative = inhibition” value is 0.237% (inactive).

As for `CC(=O)Nc1cccc(NC(=O)CSc2nccn2Cc2ccc3c(c2)OCO3)c1`, the “activity change, negative = inhibition” value is -15.7% (inactive).

With `O=C(O)CCC(=O)N(Cc1ccccc1)Cc1ccccc1`, the “activity change, negative = inhibition” value is -17.8% (inactive).

Take `Cc1ccc(Nc2ccc3cc(S(=O)(=O)N4CCCCC4)ccc3n2)cc1F`: the “activity change, negative = inhibition” value was 16.8% (inactive).

Consider `COc1ccc(N(Cc2cc3ccc(C)cc3[nH]c2=O)S(=O)(=O)c2ccccc2)cc1`, for which the “activity change, negative = inhibition” value was 6.72% (inactive).

As for `CCc1nc(Nc2ccc(NC(C)=O)cc2)c2oc3ccccc3c2n1`, the “activity change, negative = inhibition” value is 13.3% (inactive).

`Cc1ccc2nc(-c3ccc(O)cc3)c(Nc3ccc4c(c3)OCO4)n2c1`: the “activity change, negative = inhibition” value is 39.3% (inactive).

Consider `CN1C=CC=C/C1=C1\SC(=S)N(Cc2ccccc2)C1=O`, for which the “activity change, negative = inhibition” value is 6.67% (inactive).

As for `Cc1cc(=O)n2[nH]c(-c3cccc(Cl)c3)cc2n1`, the “activity change, negative = inhibition” value is -0.142% (inactive).

As for `Cc1ccccc1Nc1nnc(SCC(=O)c2cc3ccccc3o2)s1`, the “activity change, negative = inhibition” value is -1.02% (inactive).

Take `COCC(=O)N1CCCC(C(=O)c2ccc(C(F)(F)F)cc2)C1` (stereo not drawn): the “activity change, negative = inhibition” value is 23.9% (inactive).

As for `Cc1c(CCNC(=O)c2ccc(C(F)(F)F)cc2)sc2nc(-c3ccc(F)cc3)nn12`, the “activity change, negative = inhibition” value was -1.1% (inactive).

Turning to `CCOCCn1c(-c2ccccc2)nc2ccccc21`, the “activity change, negative = inhibition” value was -5.52% (inactive).

Turning to `COC(=O)c1ccc(NC(=O)CSc2n[nH]c(-c3ccccc3)n2)cc1`, the “activity change, negative = inhibition” value is -20% (inactive).

Turning to `Cc1c(C(=O)N/N=C/c2ccccc2)[nH]c2c([N+](=O)[O-])cccc12`, the “activity change, negative = inhibition” value is -0.401% (inactive).

As for `Clc1cccc(-n2ncc3c(NCCc4ccccc4)ncnc32)c1`, the “activity change, negative = inhibition” value is -25.3% (inactive).

As to `COc1cccc(NC(=O)CN2C(=O)c3ccccc3Sc3ncccc32)c1`, the “activity change, negative = inhibition” value was 4.05% (inactive).

For the compound `COc1ccc(-n2c(SCC(=O)Nc3ccc(Cl)c(C)c3)nc3n[nH]c(C)c3c2=N)cc1`, the “activity change, negative = inhibition” value was -7.34% (inactive).

`Cc1ccc(C)c2sc(NC(=O)c3ccc(S(=O)(=O)N4CCCC4)cc3)nc12`: the “activity change, negative = inhibition” value is -5.4% (inactive).

In the case of `CCCc1cc(=O)n2[nH]c(NCc3ccc(CC)cc3)nc2n1`, the “activity change, negative = inhibition” value was 3.13% (inactive).
